Measurements: PubChem BioAssay (NCATS)
Results filed as inconclusive are left out. The source made the active and inactive calls. Unless noted, calls follow the shape of the dose curve; as a rule, active = well fitted cell-killing curve with a large enough effect; inconclusive = small, poorly fitted or top-dose-only effect; inactive = flat fitted curve, though single readings scatter.

Columns and labels:
[1] = Cell Viability - LYMP2-025 (AID 976);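 also: series mostly up to about 92 µM; plate controls were DMSO only for no effect and tetraoctylammonium bromide control for full effect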
Method in brief: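 In qHTS format, LYMP2-025 lymphoblastoid cells in complete culture medium received compound for 24 hr; ATP-based CellTiter-Glo signal gave viability, with AC50 derived by Hill equation.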

[2] = Cell Viability - LYMP2-002 (AID 977);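 also: series mostly up to about 92 µM; plate controls were DMSO only for no effect and 92 µM tetraoctylammonium bromide for full effect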
Method in brief: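 Luminescent ATP readout (CellTiter-Glo, 30 min room temperature) after 24 h compound exposure at 37 C of a human lymphoblastoid line, 2500 cells/well. AC50 values derived by standard Hill fitting of qHTS concentration-response data.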

[3] = Cell Viability - LYMP2-006 (AID 978); also: series mostly up to about 92 µM; % is scaled to controls: 0 for no effect and ±100 for the full control effect; nearly all actives have a fitted effect of over 60% in size
Method in brief: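 Potency values are Hill-fit AC50s for decreases in intracellular ATP (CellTiter-Glo luminescence). LYMP2-006 lymphoblastoid cells, 2500 per well, were exposed to compound in complete culture medium for 24 hr at 37 C.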

[4] = Cell Viability - LYMP2-008 (AID 980); also: % is scaled to controls: 0 for no effect and ±100 for the full control effect; nearly all actives have a fitted effect of over 60% in size
Method in brief: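 Acute cytotoxicity is scored as concentration-dependent loss of cellular ATP in a human lymphoblastoid line after 24 hr treatment at 37 C. ATP is quantified by luciferase luminescence.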

[5] = Cell Viability - LYMP2-010 (AID 981); also: % is scaled to controls: 0 for no effect and ±100 for the full control effect; nearly all actives have a fitted effect of over 55% in size
Method in brief: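 Acute toxicity is scored as a concentration-dependent loss of cellular ATP in human lymphoblastoid cells after 24 hr compound exposure in complete medium. Tetraoctylammonium bromide is the positive control.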

[6] = Cell Viability - LYMP2-012 (AID 982);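 also: cellular ATP by luciferase luminescence where a drop means cytotoxicity; cells exposed to compound for one day before reading; 0% = DMSO only and full loss = 92 µM tetraoctylammonium bromide; nearly all actives have a fitted effect of over 55% in size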
[7] = Cell Viability - LYMP2-014 (AID 983);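 also: series mostly up to about 92 µM; plate controls were DMSO only for no effect and 92 µM tetraoctylammonium bromide for full effect; nearly all actives have a fitted effect of over 50% in size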
Method in brief: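 Decrease in intracellular ATP after 24 hr treatment at 37 C, measured by luciferase luminescence, indicated cytotoxicity. Concentration-response data were fitted with the standard Hill equation to give AC50.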

[8] = Cell Viability - LYMP2-016 (AID 984); also: % is scaled to controls: 0 for no effect and ±100 for the full control effect; nearly all actives have a fitted effect of over 55% in size
Method in brief: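 Cytotoxicity was scored by luminescent ATP content (CellTiter-Glo) after 24 h compound exposure at 37 C of a human lymphoblastoid line at 2500 cells/well. Concentration-response data were fitted to the Hill equation for AC50.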

[9] = Cell Viability - LYMP2-018 (AID 985);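 also: compound exposure lasted 24 hr at 37 °C; plate controls were DMSO only for no effect and tetraoctylammonium bromide at 92 µM for full effect; nearly all actives have a fitted effect of over 50% in size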
Method in brief: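 Acute cytotoxicity is scored as a concentration-dependent drop in intracellular ATP after 24 hr exposure of the lymphoblastoid line in complete culture medium, measured by luciferase luminescence. Potency is expressed as AC50 from Hill modelling.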

[10] = Cell Viability - LYMP2-020 (AID 986);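 also: series mostly up to about 92 µM; plate controls were DMSO only for no effect and tetraoctylammonium bromide at 92 µM for full effect; nearly all actives have a fitted effect of over 55% in size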
Method in brief: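 Acute cytotoxicity in a human lymphoblastoid line is scored as a concentration-dependent fall in cellular ATP after 24 hr at 37 C in complete medium. The positive control is tetraoctylammonium bromide, and potency is given as Hill-fit AC50.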

[11] = Cell Viability - LYMP2-022 (AID 987)
Method in brief: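 Acute toxicity in a human lymphoblastoid line is scored as decreased intracellular ATP after 24 hr compound treatment at 37 C. ATP is measured by CellTiter-Glo luminescence; curves are fitted with the Hill equation to give AC50.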

[12] = Cell Viability - LYMP2-024 (AID 988);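 also: plate controls were DMSO only for no effect and 92 µM tetraoctylammonium bromide for full effect; nearly all actives have a fitted effect of over 60% in size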
Method in brief: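 Acute toxicity is measured as concentration-dependent loss of intracellular ATP in a human lymphoblastoid line treated 24 hours at 37 C. Luciferase luminescence quantifies ATP; AC50 values come from standard Hill-equation modelling.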

[13] = Cell Viability - LYMP2-026 (AID 989); also: % is scaled to controls: 0 for no effect and ±100 for the full control effect; nearly all actives have a fitted effect of over 50% in size
Method in brief: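 Concentration-dependent loss of intracellular ATP in human lymphoblastoid cells after 24 hr at 37 C, quantified by luciferase luminescence. AC50 derived from standard Hill equation.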

[14] = Cell Viability - LYMP1-002 - Assay at 24 hr (AID 993); also: % is scaled to controls: 0 for no effect and ±100 for the full control effect
Method in brief: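 qHTS, LYMP1-002 lymphoblastoid, 24 h cpd, 37 C, CellTiter-Glo ATP luminescence; AC50 via Hill eq.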

[15] = Cell Viability - LYMP1-002 - Assay at 40 hr (AID 994);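 also: 0% = DMSO only and full inhibition = 92 µM tetraoctylammonium bromide; nearly all actives have a fitted effect of over 60% in size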
Method in brief: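 Viability in the human lymphoblastoid line was measured as intracellular ATP via CellTiter-Glo after 40 hr compound exposure. Tetraoctylammonium bromide served as positive control.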

[16] = qHTS Assay for Identification of Small Molecule Inducers of Hypoxia Response (AID 2120; active = well fitted curve in the direction sought with a large enough effect in the signal ratio, with a control signal flat, not every such curve was filed as active; the % refers to the signal ratio; also: 0% is about no effect)
Method in brief: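 Induction of beta-lactamase reporter activity was measured in CellSensor HRE-bla ME-180 cells after 17 h compound treatment at 37 degrees C, using CCF4 substrate and the 460nm/530nm emission ratio to derive AC50 values.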

[17] = target: Estrogen receptor (Homo sapiens) (UniProt P03372); experiment: qHTS assay for small molecule agonists of estrogen receptor alpha signaling (AID 588514; calls by dose curve;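 also: 0% = vehicle only and 100% = reference agonist; nearly all actives have a fitted effect of over 70% in size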)
Sequence of Estrogen receptor (Homo sapiens) (P03372 whole entry, looked up): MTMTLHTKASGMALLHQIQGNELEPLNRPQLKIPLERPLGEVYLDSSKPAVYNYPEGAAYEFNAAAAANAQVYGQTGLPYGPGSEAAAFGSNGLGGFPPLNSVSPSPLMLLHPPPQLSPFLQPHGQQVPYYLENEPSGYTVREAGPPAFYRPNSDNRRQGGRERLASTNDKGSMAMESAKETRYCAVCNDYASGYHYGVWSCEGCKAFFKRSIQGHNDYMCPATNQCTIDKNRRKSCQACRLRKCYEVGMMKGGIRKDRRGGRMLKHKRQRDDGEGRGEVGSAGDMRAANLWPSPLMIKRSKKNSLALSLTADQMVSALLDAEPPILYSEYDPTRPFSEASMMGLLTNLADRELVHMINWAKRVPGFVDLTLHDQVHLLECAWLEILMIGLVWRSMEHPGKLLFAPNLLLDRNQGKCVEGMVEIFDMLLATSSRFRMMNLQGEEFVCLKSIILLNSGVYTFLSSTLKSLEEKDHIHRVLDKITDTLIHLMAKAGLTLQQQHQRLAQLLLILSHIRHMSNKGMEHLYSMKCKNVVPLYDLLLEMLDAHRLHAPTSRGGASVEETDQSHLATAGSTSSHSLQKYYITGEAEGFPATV
Method in brief: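 Reporter-gene assay. […] controls beta-lactamase in HEK 293 GripTite cells; after 18 hrs with compound, CCF4 substrate is added for 2 hrs and fluorescence is read.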

[18] = target: Androgen receptor (Homo sapiens) (UniProt P10275); experiment: qHTS assay for small molecule agonists of androgen receptor signaling (AID 588515; active = well fitted curve in the direction sought with a large enough effect in the signal ratio, with a control signal flat; the % refers to the signal ratio; also: % is scaled to controls: 0 for no effect and ±100 for the full control effect); details: AR-UAS-bla HEK293, beta-lactamase ratio, agonist 16 h; active compounds read high
Sequence of Androgen receptor (Homo sapiens) (P10275 whole entry, looked up): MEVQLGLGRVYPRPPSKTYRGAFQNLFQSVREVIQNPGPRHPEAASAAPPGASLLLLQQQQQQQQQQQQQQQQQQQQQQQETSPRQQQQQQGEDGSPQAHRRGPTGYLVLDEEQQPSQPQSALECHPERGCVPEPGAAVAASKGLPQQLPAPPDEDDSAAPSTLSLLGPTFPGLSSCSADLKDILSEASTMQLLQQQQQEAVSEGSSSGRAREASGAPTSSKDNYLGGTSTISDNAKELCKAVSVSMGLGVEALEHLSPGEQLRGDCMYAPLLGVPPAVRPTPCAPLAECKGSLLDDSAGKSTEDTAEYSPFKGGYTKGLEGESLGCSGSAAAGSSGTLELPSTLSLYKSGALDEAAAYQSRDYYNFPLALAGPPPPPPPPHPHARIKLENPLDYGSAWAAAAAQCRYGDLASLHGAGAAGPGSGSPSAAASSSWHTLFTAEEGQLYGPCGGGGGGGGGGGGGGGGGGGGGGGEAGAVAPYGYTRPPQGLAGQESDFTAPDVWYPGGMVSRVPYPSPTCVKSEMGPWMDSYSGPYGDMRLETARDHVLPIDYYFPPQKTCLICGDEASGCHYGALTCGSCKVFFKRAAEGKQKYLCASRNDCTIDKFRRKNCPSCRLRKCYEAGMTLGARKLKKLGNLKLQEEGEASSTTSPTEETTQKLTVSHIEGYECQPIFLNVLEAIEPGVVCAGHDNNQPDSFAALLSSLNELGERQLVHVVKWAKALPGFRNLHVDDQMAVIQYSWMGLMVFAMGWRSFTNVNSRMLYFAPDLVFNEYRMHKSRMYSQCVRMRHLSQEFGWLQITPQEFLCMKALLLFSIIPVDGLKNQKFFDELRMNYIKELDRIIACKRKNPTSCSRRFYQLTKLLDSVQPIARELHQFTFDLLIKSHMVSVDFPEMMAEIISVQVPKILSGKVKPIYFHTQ
Method in brief: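 EC50 and efficacy came from Hill fits of titrations (up to 92 uM) normalized to 30 nM R1881 as 100% and DMSO as 0%. Compound exposure was 16 h at 37 C on AR-UAS-bla HEK293 cells, with a 405/460/530 nm CCF4 fluorescence read.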

[19] = Cell Viability - LYMP2-007 (AID 979)
Method in brief: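 Acute toxicity is scored as a concentration-dependent fall in intracellular ATP in human lymphoblastoid cells treated 24 hr at 37 C, measured by luciferase luminescence; Hill-equation modelling yields AC50.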

[20] = target: Estrogen receptor (Homo sapiens) (UniProt P03372); experiment: qHTS assay for small molecule antagonists of estrogen receptor alpha signaling (AID 588513; active = well fitted curve in the direction sought with a large enough effect in the signal ratio, with a control signal flat, not every such curve was filed as active; the % refers to the signal ratio; also: % is scaled to controls: 0 for no effect and ±100 for the full control effect)
Method in brief: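 Antagonist mode: inhibition of 0.5 nM 17-beta-estradiol-driven beta-lactamase reporter in HEK 293 ER-alpha-UAS-bla cells, 18 h at 37C, CCF4 readout after 2 h at RT. Normalised to estradiol and DMSO; titration fitted to Hill.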

NC(=O)c1cccc([N+](=O)[O-])c1
inactive: Potency [1] | Potency [2] | Potency [3] | Potency [4] | Potency [5] | Potency [6] | Potency [7] | Potency [8] | Potency [9] | Potency [10] | Potency [11] | Potency [12] | outcome [13] | Potency [14] | Potency [15] | outcome [16] | Potency [17] | activation [18] 2.01%

CC(C)=C1CCC(C)CC1=O (centres undefined)
inactive: Potency [1] | Potency [2] | Potency [3] | Potency [19] | Potency [4] | Potency [5] | Potency [6] | Potency [7] | Potency [8] | Potency [9] | Potency [10] | Potency [11] | Potency [12] | outcome [13] | Potency [14] | Potency [15] | outcome [16] | Potency [17]

NC(N)=S
inactive: Potency [1] | Potency [2] | Potency [3] | Potency [4] | Potency [5] | Potency [6] | Potency [7] | Potency [8] | Potency [9] | Potency [10] | Potency [11] | Potency [12] | outcome [16] | outcome [20] | Potency [17]

O=C(O)c1ccccc1C(=O)O
inactive: Potency [1] | Potency [2] | Potency [3] | Potency [19] | Potency [4] | Potency [5] | Potency [6] | Potency [7] | Potency [8] | Potency [9] | Potency [10] | Potency [11] | Potency [12] | outcome [13] | Potency [14] | Potency [15] | outcome [16] | Potency [17]

CNC(=O)N(c1ccccc1)c1ccccc1
inactive: Potency [2] | Potency [3] | Potency [19] | Potency [4] | Potency [5] | Potency [6] | Potency [7] | Potency [8] | Potency [9] | Potency [10] | Potency [11] | Potency [12] | outcome [13] | Potency [14] | Potency [15] | outcome [16] | Potency [17] | activation [18] -11.4%

CCCCCCCCCCCCOCC1CO1 (centres undefined)
inactive: Potency [1] | Potency [2] | Potency [3] | Potency [4] | Potency [5] | Potency [6] | Potency [7] | Potency [8] | Potency [9] | Potency [10] | Potency [11] | Potency [12] | outcome [13] | Potency [14] | Potency [15] | outcome [16] | outcome [20] | Potency [17]

CCCCCCCCC
inactive: Potency [1] | Potency [2] | Potency [3] | Potency [19] | Potency [4] | Potency [5] | Potency [6] | Potency [7] | Potency [8] | Potency [9] | Potency [10] | Potency [11] | Potency [12] | Potency [14] | Potency [15] | outcome [16] | Potency [17]

O=C(O)CCSSCCC(=O)O
inactive: Potency [1] | Potency [2] | Potency [3] | Potency [19] | Potency [4] | Potency [5] | Potency [6] | Potency [7] | Potency [8] | Potency [9] | Potency [10] | Potency [11] | Potency [12] | outcome [13] | Potency [14] | Potency [15] | outcome [16] | Potency [17] | activation [18] -2.34%

Nc1ccc(Cl)cc1[N+](=O)[O-]
inactive: Potency [1] | Potency [2] | Potency [3] | Potency [19] | Potency [4] | Potency [5] | Potency [6] | Potency [7] | Potency [8] | Potency [9] | Potency [10] | Potency [11] | Potency [12] | outcome [13] | Potency [14] | Potency [15] | outcome [16] | Potency [17] | activation [18] 7.43%

Cc1cccc(C(=O)O)c1
inactive: Potency [1] | Potency [2] | Potency [3] | Potency [19] | Potency [4] | Potency [5] | Potency [6] | Potency [7] | Potency [8] | Potency [9] | Potency [10] | Potency [11] | Potency [12] | outcome [13] | outcome [16] | Potency [17] | activation [18] -5.05%

CC(C)CCOC(=O)/C=C/c1ccccc1
inactive: Potency [1] | Potency [2] | Potency [3] | Potency [4] | Potency [5] | Potency [6] | Potency [7] | Potency [8] | Potency [9] | Potency [10] | Potency [11] | Potency [12] | outcome [13] | Potency [14] | Potency [15] | outcome [16] | outcome [20] | Potency [17]

Cc1ccc(N(C)C)cc1
inactive: Potency [1] | Potency [2] | Potency [3] | Potency [19] | Potency [4] | Potency [5] | Potency [6] | Potency [7] | Potency [9] | Potency [10] | Potency [11] | Potency [12] | outcome [13] | Potency [14] | Potency [15] | outcome [16] | Potency [17] | activation [18] 15.4%

Cc1ccc(C)c(N)c1
inactive: Potency [1] | Potency [2] | Potency [3] | Potency [19] | Potency [4] | Potency [5] | Potency [6] | Potency [7] | Potency [8] | Potency [9] | Potency [10] | Potency [11] | Potency [12] | Potency [14] | Potency [15] | outcome [16] | Potency [17]

CCOc1ccccc1N
inactive: Potency [1] | Potency [2] | Potency [3] | Potency [19] | Potency [4] | Potency [5] | Potency [6] | Potency [7] | Potency [8] | Potency [9] | Potency [10] | Potency [11] | Potency [12] | Potency [14] | Potency [15] | outcome [16] | Potency [17]

CCOC(C)(C)C
inactive: Potency [1] | Potency [2] | Potency [3] | Potency [19] | Potency [4] | Potency [5] | Potency [6] | Potency [7] | Potency [8] | Potency [9] | Potency [10] | Potency [11] | Potency [12] | outcome [13] | Potency [14] | outcome [16] | outcome [20]

ClCCl
inactive: Potency [1] | Potency [2] | Potency [3] | Potency [19] | Potency [4] | Potency [5] | Potency [6] | Potency [7] | Potency [8] | Potency [9] | Potency [10] | Potency [11] | Potency [12] | outcome [13] | Potency [15] | outcome [16] | Potency [17] | activation [18] 2.05%

Nc1cccc(C(F)(F)F)c1
inactive: Potency [1] | Potency [2] | Potency [3] | Potency [19] | Potency [4] | Potency [5] | Potency [6] | Potency [7] | Potency [8] | Potency [9] | Potency [10] | Potency [11] | outcome [13] | Potency [14] | Potency [15] | outcome [16] | Potency [17]
